The values that follow come from ChEMBL document CHEMBL3988442, “University of Dundee, Small-Polar-MMV Screening Library” (2021).

The experiment has as its target AMP-activated protein kinase, AMPK (Homo sapiens) (UniProt P54646+O43741+P54619+Q9UGJ0+Q9Y478+Q13131+Q9UGI9). Kind of experiment: AMP-dependent Kinase enzyme assay. An in vitro enzyme assay that detects ADP turnover that is directly proportional to AMPK activity. This uses naive AMPK that is activated during the assay with MK-8722. It is filed as functional. Also noted: scale not given: direction of the effect not stated beside the values. The following applies: 30 µM.
With `COc1ccc(-c2cc(C3CC3)c(C#N)c(N)n2)cc1F`, the Percent Effect was 9.02%. The figure for `CN(C(=O)c1ccccc1N(C)S(C)(=O)=O)c1ccc(C(C)(C)C)cc1` is 6.59%; for `Cc1nc(COc2ccc(N(C)S(C)(=O)=O)cc2)sc1C` it is -7%. The figure for `CS(=O)(=O)c1ccc(Cl)c(NC(=O)NCCC2=CCCCC2)c1` is 3.49%; for `Cc1nc(COC(=O)c2cccc3c2OCCO3)cs1` it is 3.39%.

With `COc1ncc(CN2CCC3(CCNC(=O)CC3)CC2)cn1`, the Percent Effect is -1.6%. The figure for `Cc1cc(C(=O)N(C)CCN(C)C(=O)OC(C)(C)C)oc1C` is 5.9%; for `COCCNc1ccc(CC2CCCN(C3CCCC3)C2)nn1` (stereo not given) it is 4.32%. The same measure for `CN1CCCCC1Cc1nc2c(cc1C(N)=O)CCC2` (stereo not given): -4.26%; for `Cc1cccc(C)c1Oc1ncccc1CNC(=O)C1COC(=O)N1` (stereo not given): -10.7%; for `Cc1nn(C)cc1C(=O)N1CCCn2nc(CN3CC[C@H](F)C3)cc2C1`: 2.32%. The same measure for `CCC(C)NC(=O)c1sccc1-n1cnnn1` (stereo not given): 9.35%; for `CCSc1cc(C(=O)N(Cc2cnn(C)c2)C(C)C)ccn1`: 1.44%; for `CCc1noc(C(C)N2CCc3c(ncn3C3CC3)C2)n1` (stereo not given): 14.3%.

For the compound `CCc1cccc(OCCCN(C)C(=O)CN2CCNC2=O)c1`, the Percent Effect came out at 5.57%. The figure for `CN1CCC(Cc2cnc(CNC(=O)Cc3cccc(F)c3)cn2)CC1` is 3.91%; for `O=C(Cc1cccnc1)N1CCCC(c2cc(C(F)(F)F)[nH]n2)C1` (stereo not given) it is 2.17%. The same measure for `O=S(=O)(NC1CCOC1)c1ccc(C(F)(F)F)nc1` (stereo not given): 6.19%. The same measure for `Cc1ccc(-c2cc(C(=O)NCC3CCOC3)n[nH]2)s1` (stereo not given): -4.75%; for `COc1ccccc1CCNC(=O)N(C)C(C)CS(C)(=O)=O` (stereo not given): -5.38%; for `Cc1cc(N2CCC(n3cc(CN4CCNCC4)nn3)CC2)ccn1`: -7.65%. For the compound `CC(C)[C@H]1CN(Cc2nccn2C)C[C@@H]1NC(=O)CCS(C)(=O)=O`, the Percent Effect is 1.59%.

As to `CSc1nccc(N2CCC3(CCCN(CCc4ccccc4)C3)C2)n1` (stereo not given), the Percent Effect was found to be 5.34%. As for `N#CC1(NC(=O)CN2CCc3c(ncn3C3CC3)C2)CCCC1`, the Percent Effect was -7.46%. The figure for `Cc1ccccc1C(=O)NC(C)CN1CCOC1=O` (stereo not given) is 14.9%; for `Cn1cc(-c2cc(C(=O)N3CCOCC3)c3ccc(F)cc3n2)cn1` it is 18.9%; for `Cc1cc(-c2n[nH]c3c2CN(S(=O)(=O)c2ccsc2)CC3)c(C)o1` it is 4.26%.

Take `CCCS(=O)(=O)NCc1nc(C)cc(N2CCCC2)n1`: the Percent Effect was determined as 4.77%. For the compound `O=C(Nc1ccc(-c2csnn2)cc1)NC(CCO)C1CC1` (stereo not given), the Percent Effect amounted to 12.3%. With `Cc1cnn(CCCNC(=O)NCCS(=O)(=O)Nc2ccccc2)c1`, the Percent Effect turned out to be 13.3%. The same measure for `CN(C)C(=O)c1cncnc1-c1ccc(CNC(=O)C2CCCO2)cc1` (stereo not given): -0.401%. On to `COCCNc1ccc(CNCc2cnc3nc(C)cc(C)n23)cc1`, for which the Percent Effect is -9.48%. The same measure for `O=C(Nc1ccccc1OCCc1ccccn1)N1CCOCC1`: 10.6%; for `COC(=O)c1ccc(N(C(=O)c2cccnc2C)C(C)C)c(C)c1`: -5.67%.

For the compound `Cc1cc(C(=O)NC(C)Cc2cccc(Cl)c2)n(C)n1` (stereo not given), the Percent Effect turned out to be 10.6%. The figure for `CSc1ccc(C(=O)C2CCCN(C(=O)CCn3cncn3)C2)cc1` (stereo not given) is 10.4%; for `Cc1nc(C)c(C(=O)N2CCc3c(Cl)cccc32)o1` it is 1.75%; for `CCc1ocnc1C(=O)N1CCC2(CCCN(CC(C)(C)C)C2=O)C1` (stereo not given) it is 9.83%. Consider `COC(=O)c1ccc(NC(=O)CCc2ccco2)cc1`, for which the Percent Effect came to 20.9%.

Consider `Cc1cnn(C2CN(CCOc3ccc(C#N)cc3)C2)c1`, for which the Percent Effect worked out at 5.88%.
